Source: PubChem BioAssay AID493011 (Sanford-Burnham Center for Chemical Genomics, 2011)
About 1,400 (0.42%) of roughly 330,000 compounds were called active. Many of the other results were omitted from the sample, so actives are more common in it than they were. Unmarked numbers belong to inactive results.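 Rule for the calls: active = at least 40% inhibition at 20 µM here, with at most 30% in a related deaminase screen; inactive = the rest.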

biological target: DNA dC->dU-editing enzyme APOBEC-3A (Homo sapiens) (UniProt P31941); test: APOBEC3A ssDNA deaminase inhibitors, primary screen, selectivity assay for APOBEC3G inhibitor project, biochemical, FAM/TAMRA oligo cleavage fluorescence (AID 493011); settings: recombinant A3A, FAM/TAMRA ssDNA deamination fluorescence; at 20 µM; hits give high values;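 note: plate controls were A3A with DMSO for no effect and wells lacking A3A enzyme for full effect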
Sequence (P31941 whole entry, looked up): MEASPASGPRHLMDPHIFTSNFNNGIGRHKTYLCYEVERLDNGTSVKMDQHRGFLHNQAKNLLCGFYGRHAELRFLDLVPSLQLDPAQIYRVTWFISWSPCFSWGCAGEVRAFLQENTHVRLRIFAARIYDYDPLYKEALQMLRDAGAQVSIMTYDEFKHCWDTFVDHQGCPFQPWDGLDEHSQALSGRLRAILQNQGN

Row | SMILES | inhibition
1 | CCOc1ccc(Nc2nc(Cc3nnc(SCC(=O)NC4CCCC4)n3C)cs2)cc1 | -3.45%
2 | Cc1cc2c(cc1C)[n+](C)cn2CC(O)COCC1CC=CCC1 (centres undefined) | 46.1% (active)
3 | O=C(N/N=C\c1cc(Br)c(Br)o1)C1COc2ccccc2O1 (centres undefined) | 13.8%
4 | CC1=NN(C(=O)CCc2ccccc2O)C(O)(C(F)(F)F)C1 (centres undefined) | 54.8% (active)
5 | O=C(COc1ccccc1)Nc1ccc(C(=O)N2CCCC2)cc1 | 0.542%
6 | CCN(CC)CCNCC(=O)Nc1ccc(Oc2ccccc2)cc1 | -4.52%
7 | COc1ccc(C)cc1NC(=O)CCCN1C(=O)NC(C)(C)C1=O | 47.3% (active)
8 | CC1(C)CC(N2CCN(C(c3ccccc3)c3ccccc3)CC2)=CC(=[N+]2CCCCC2)C1 | 57.4% (active)
9 | CCC(=O)c1ccc(OCC(O)CN2CC(C)OC(C)C2)cc1 (centres undefined) | 0.408%
10 | COc1ccccc1CNC(=O)CCCN1C(=O)NC2(CCCC2)C1=O | -3.53%
11 | CCN(CC)CCOC(=O)c1ccc(NC(=O)CNC(=O)c2ccccc2)cc1 | 49.1% (active)
12 | CCOC(=O)c1ccc(NC(=O)CNC(=O)c2ccco2)cc1 | -2.59%
13 | COCCN1C(=O)N[C@@H](CCc2ccccc2)[C@H](C(C)=O)[C@H]1C | 0.644%
14 | COc1ccc(N2C(=O)CC(Nc3ccc(F)cc3)C2=O)c([N+](=O)[O-])c1 (centres undefined) | -1.69%
15 | C[N+](C)(C)CCOP(=O)([O-])OC[C@H](O)CO | -3.05%
16 | COc1ccccc1CNC(=O)COC(=O)c1sc(C)nc1C | -1.57%
17 | Nc1nnc(SCC(=O)Nc2ccc3nc(SCC(=O)Nc4ccccc4)sc3c2)s1 | -1.31%
18 | CC1C(c2ccccc2)=[N+]([O-])C2(CCCC2)N1O (centres undefined) | 3.6%
19 | CC(=O)Nc1ccc(Nc2cc(C)nc(Nc3ccc(NC(C)=O)cc3)n2)cc1 | 52.3% (active)
20 | Cc1cnc(C(=O)OCC(=O)NCCCc2ccccc2)cn1 | -5.14%
21 | COc1ccc(C)cc1NC(=O)c1[nH]c(C)c(C(C)=O)c1C | -4.64%
22 | O=C(COc1ccccc1)Nc1ccc(N2CCN(C(=O)c3cccs3)CC2)cc1 | 3.22%
23 | CCCCNC(=O)N1CCCC(N(C)CCc2ccc(OC)c(OC)c2)C1 (centres undefined) | -3.11%

Row | SMILES | inhibition
24 | O=C(CN1C(=O)NC2(CCOc3ccccc32)C1=O)Nc1cccc([N+](=O)[O-])c1 (centres undefined) | 6.58%
25 | Cc1ccc(NS(=O)(=O)c2ccc(C(C)C)cc2)cc1S(=O)(=O)N1CCOCC1 | 3.31%
26 | O=C(Nc1ccccc1)c1cc2ccccc2[nH]1 | 2.51%
27 | O=C(COC(=O)Cc1ccccc1F)NNC(=O)c1ccc(Cl)cc1 | 2.91%
28 | CC1(C)CC(=O)C(N=Nc2ccc(S(=O)(=O)N3CCCCCC3)cc2)=C(O)C1 | -0.085%
29 | CC(=O)c1cccc(NC(=O)c2cc(C)nn2-c2ccccc2)c1 | -0.424%
30 | C/C(=C\c1ccco1)CN1CCC(N2CCC(C(=O)N3CCOCC3)CC2)CC1 | -1.12%
31 | CC[n+]1cc(C)ccc1/C=C/c1ccc(N(C)C)cc1 | 64.4% (active)
32 | Cc1ccc(CCCOC(=O)C[N+]2(C)CCCCC2)cc1 | 75.2% (active)
33 | COc1ccccc1NC(=O)COC(=O)c1ccccc1SCC(=O)N1CCCC1 | 1.2%
34 | CC(CC(=O)C1C(C)C=CCC1(C)C)NNC(N)=O (centres undefined) | 0.901%
35 | Cc1cc(=O)[nH]c(SCc2cc(Cl)ccc2OC(F)F)n1 | -4.15%
36 | COc1ccccc1CN1CCN(C(c2ccccc2)c2ccccc2)CC1 | -1.76%
37 | CC(=O)NCc1ccc(-c2csc(NC(=O)CCCc3nc4ccccc4c(=O)[nH]3)n2)cc1 | 4.49%
38 | COC(=O)C1=C(C)N(Cc2ccccc2)C(=NCCCOC(C)C)N[C@H]1c1ccccc1 | 45.5% (active)
39 | COc1ccc(CCNC(=O)c2cc3sccc3n2C)cc1OC | 5.91%
40 | CC(Oc1ccc(F)cc1)C(=O)Nc1cc(S(=O)(=O)N2CCOCC2)ccc1N1CCN(C)CC1 (centres undefined) | 63.9% (active)
41 | CCCc1ccc(OCc2ccc(C(=O)N/N=C/c3cccc([N+](=O)[O-])c3)o2)c(OC)c1 | 2.99%
42 | CCN(CC(=O)NCc1cccs1)c1nnnn1-c1ccccc1 | -3.14%
43 | COc1cccc(NC(C)=[N+](C)CCNS(=O)(=O)c2ccc(Cl)cc2)c1 | 52.2% (active)
44 | CCN1C(=S)N[C@@H](CCc2ccccc2)[C@H](C(=O)OC)[C@H]1C | -3.49%
45 | CCOC(=O)c1ccccc1NC(=O)CSc1nc2ccccc2c(=O)[nH]1 | 1.48%
46 | CC(=O)c1c(C)n(-c2ccc(N(C)C)cc2)c2ccc(OCC(N)=O)cc12 | -1.38%

Row | SMILES | inhibition
47 | O=C(NNC(=O)c1cnccc1C(F)(F)F)c1ccc(Cl)cc1 | -3.45%
48 | C/C(=N\NC(=O)c1cc(-c2ccc(O)cc2)nc2ccccc12)c1cccnc1 | -0.382%
49 | COc1cc(C(=O)NCC2(c3ccccc3)CCCC2)ccc1OC(C)C | 5.08%
50 | CC1(C)Oc2ccc3ccc(=O)oc3c2/C(=N/O)C1=O | -5.21%
51 | CCOC(=O)c1ccc(NC(=O)Cn2cnc3cc(C)c(C)cc32)cc1 | 3.16%
52 | COc1cc(C(=O)OCC(=O)NC(C)CCc2ccccc2)cc(OC)c1OC (centres undefined) | -4.8%
53 | CCN(CC)CCCNC(=O)CCn1nc(-c2ccc(Cl)cc2)ccc1=O | 98.8% (active)
54 | Nc1ccc(C(=O)NCc2ccccc2)cc1 | 5.23%
55 | CCN(Cc1ccccc1)C(=O)CN1C(=S)NC(C)(C)CC1C (centres undefined) | -4.37%
56 | COc1cc(/C=N\Nc2ccc([N+](=O)[O-])cn2)ccc1OCC(=O)O | 71.8% (active)
57 | Cc1cc2c(=O)n(CC(=O)NCC(=O)Nc3ccc(C(C)C)cc3)cnc2s1 | -11.2%
58 | COc1ccc(Cc2cc(-c3ccc(F)cc3)n[nH]c2=O)cc1 | -4.85%
59 | COCCn1c(SCC(=O)N2CCCCCC2)nc2c(c1=O)SCC2 | -5.21%
60 | CCOc1ccc(C)cc1S(=O)(=O)NC1CCCCCC1 | 0.216%
61 | COc1ccc(C2c3ccc(O)cc3Oc3ncn(CCCO)c(=N)c32)cc1OC (centres undefined) | 1.57%
62 | CC(Oc1ccc(F)cc1)C(=O)N1CCN(c2ncccn2)CC1 (centres undefined) | 3.53%
63 | CC(C)c1ccc(C(=O)NCCCc2ccccc2)cc1 | -3.9%
64 | CC(C)COP(=O)(c1ccc(N(C)C)cc1)C(Nc1ccccc1)c1cccnc1 (centres undefined) | -0.443%
65 | COc1c(C(=O)N2CCCC2)ccc2ccccc12 | 1.55%
66 | CC1CCCCC1NC(=O)NC(=O)COC(=O)C1=NN(c2ccccc2)C(=O)CC1 (centres undefined) | 1.05%
67 | CN1C(C(=O)NCC2CC2)CC2Cn3c(nc4ccccc43)C21 (centres undefined) | -2.77%
68 | O=C(COC(=O)C1CCN(S(=O)(=O)c2ccc3c(c2)OCCO3)CC1)Nc1ccccc1OC(F)F | 3.88%
69 | COc1ccc(Cc2nnc(N/N=C/c3ccccc3O)[nH]c2=O)cc1OC | -1.76%

Row | SMILES | inhibition
70 | O=C(c1ccc(CS(=O)(=O)c2ccccc2)o1)N1CCN(c2ccccc2)CC1 | 40% (active)
71 | O=C(COC(=O)c1ccccc1O)NCc1ccco1 | 32.8%
72 | Cc1cc(SCc2c(F)cccc2Cl)nc(=O)[nH]1 | 1.16%
73 | COc1ccc2[nH]c(=O)c(-c3noc(-c4ccc(F)cc4)n3)cc2c1 | 70.7% (active)
74 | O=C(CN(CC1CCCO1)C(=O)CNS(=O)(=O)c1ccccc1)NCc1ccccc1 (centres undefined) | -2.59%
75 | O=C1N/C(=C/c2cccn2-c2ccccc2)C(=O)N1c1cccc(Cl)c1 | 0.178%
76 | CC(C)c1ccc(/C=C2\NC(=O)NC2=O)cc1 | 82.8% (active)
77 | CCN(CC)S(=O)(=O)c1ccc(N2CCOCC2)c(NC(=O)C(C)Oc2ccc(F)cc2)c1 (centres undefined) | -2.06%
78 | CC(=O)Nc1ccc(S(=O)(=O)Oc2ccc(/C=N/N=C3/NC(=O)C(CC(=O)O)S3)cc2)cc1 (centres undefined) | -1.33%
79 | CCN(CC)c1ccc(S(=O)(=O)N2CCCCC2)cc1NC(=O)C1=COCCO1 | -3.33%
80 | CCCCNC(=O)CCn1nc(-c2ccc(Cl)cc2)ccc1=O | -0.453%
81 | CCOC(=O)c1ccc(NC(=O)CSc2ncccn2)cc1 | 66.1% (active)
82 | CCN(Cc1cc2cc(C)ccc2[nH]c1=O)S(=O)(=O)c1ccccc1 | -2.49%
83 | Cc1ccc(N/N=C2\COC(C)(C)CC2=O)cc1 | -3.88%
84 | COC(=O)C1=C(C)N(C)C(=S)NC1c1ccccc1 (centres undefined) | -2.13%
85 | NC(N)=N/N=C/c1ccc(OCc2ccc(Cl)cc2Cl)cc1 | 0.729%
86 | COCCCNC(NC(=O)c1ccc(OC)cc1)C(Cl)(Cl)Cl (centres undefined) | -2.86%
87 | O=C(C[n+]1cc(Br)cc2ccccc21)c1ccc(F)cc1 | -1.32%
88 | COc1ccc2[nH]c(=O)c(CNc3ccc(C)c(C)c3)cc2c1 | 0.515%
89 | COc1ccc(/C=C/C(=O)OCC(=O)NCc2cccs2)cc1OC | 2.47%
